Measured values published in PubChem BioAssay (NCI).
About 79,000 compounds went through this panel and 15% of them were active in at least one assay; those are over-represented in the sample as a whole. The source made the active and inactive calls. No stated cut-off is given here; in the data, active means growth inhibition above about 70%; inactive means the rest.

Columns and labels:
[1] = NCI Yeast Anticancer Drug Screen. Data for the rad50 strain (AID 155);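 further: 0% = growth of vehicle-only cultures of the same strain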; conditions: S. cerevisiae rad50 strain growth inhibition; at 50.0 µM; stronger effect = higher value
Summary of the method: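 Compounds were tested on a yeast strain with an engineered DNA damage repair alteration; the reported value is growth inhibition normalised to vehicle treatment.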

[2] = NCI Yeast Anticancer Drug Screen. Data for the mec2-1 strain (AID 157); conditions: S. cerevisiae mec2-1 strain, at 50.0 µM, stronger effect = higher value
Summary of the method: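 Each compound was tested on mec2-1 yeast, a strain altered in DNA damage repair or cell cycle control. Growth inhibition is reported relative to vehicle.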

[3] = NCI Yeast Anticancer Drug Screen. Data for the sgs1 mgt1 strain (AID 161);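 further: 0% = growth of cultures given vehicle only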; conditions: S. cerevisiae sgs1 mgt1 strain, at 50.0 µM, stronger effect = higher value
Summary of the method: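 Inhibition of yeast growth, normalised to vehicle-treated controls, is reported for a strain bearing genetic alterations in DNA damage repair.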

[4] = NCI Yeast Anticancer Drug Screen. Data for the cln2 rad14 strain (AID 165);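 further: 0% = growth equal to vehicle treated cultures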; conditions: S. cerevisiae cln2 rad14 strain, at 50.0 µM, stronger effect = higher value
Summary of the method: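 Test compounds were added to cln2 rad14 yeast cultures; inhibition of growth was then determined by comparison with vehicle treatment.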

[5] = NCI Yeast Anticancer Drug Screen. Data for the bub3 strain (AID 167); conditions: S. cerevisiae bub3 mutant strain, at 50.0 µM, stronger effect = higher value
Summary of the method: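 Growth of a checkpoint-deficient yeast mutant is measured after compound exposure. Values represent inhibition relative to vehicle.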

[6] = NCI Yeast Anticancer Drug Screen. Data for the mlh1 rad18 strain (AID 175); conditions: S. cerevisiae mlh1 rad18 strain growth inhibition; at 50.0 µM; stronger effect = higher value
Summary of the method: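 Inhibition values reflect reduced growth of mutant yeast versus vehicle-treated controls following compound exposure; the mutations affect DNA damage repair.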

Measured: growth inhibition

COC(=O)/C(=C\SCc1ccccc1)NC(C)=O
inactive: [1] 0.45% | [2] 6.7% | [3] -1.55% | [4] -7.7% | [5] -24.2% | [6] -20.8%

Cc1ccc(CNC(=S)Nc2ccc(F)cc2)c(C)c1
inactive: [1] -7.6% | [2] 30.1% | [3] 30.4% | [4] -24.7% | [5] 46.1% | [6] 27.4%

COc1cc(C(=O)Nc2cccc3ccccc23)c(Br)c(OC)c1OC
inactive: [1] 19.3% | [2] 17.3% | [3] 39.5% | [4] 26.9% | [5] 53.5% | [6] 32.7%

CCOC(=O)C1=C(NC(C)(C)C)OC/C1=N\NC(=O)Cc1ccccc1
inactive: [1] 42.8% | [2] -3.6% | [3] 21.2% | [4] 16.6% | [5] 26.2% | [6] 28.1%

CCOC(=O)C(=O)Nc1c(C)cccc1CC
inactive: [1] 0.15% | [2] -4.1% | [3] -5.05% | [4] -16.4% | [5] 6.2% | [6] -1.05%

Cc1ccccc1C(=O)c1ccccc1Cc1cccc2ccccc12
inactive: [1] -2.4% | [2] -10.3% | [3] -10.2% | [4] 1.1% | [5] 8.95% | [6] -22.9%

COC(=O)c1ccc(OC(=O)Nc2cccc(C(C)=O)c2)cc1
inactive: [1] 14.2% | [2] 14.9% | [3] 10.6% | [4] -9.2% | [5] 12.7% | [6] 34.8%

CCOC(=O)CN
inactive: [1] -0.25% | [2] 7.7% | [3] 2.15% | [4] -0.4% | [5] -2% | [6] 14.1%

CCc1nc(-c2ccccc2)nc2c1nc(-c1ccc(C)cc1)n2Nc1ccccc1
inactive: [1] 0.85% | [2] 6.05% | [3] -2.95% | [4] -0.25% | [5] -4.45% | [6] 20.9%

COc1cc2c(cc1OC)[C@H](C)N1CCc3cc(OC)c(OC)cc3[C@@H]1C2
inactive: [1] 2.1% | [2] -29.6% | [3] 6.65% | [4] 14.3% | [5] 9.45% | [6] -37%

CN(C)CCOC(=O)c1ccc(N)cc1
inactive: [1] -6.35% | [2] 1.6% | [3] -31.8% | [4] -19.6% | [5] 23.1% | [6] -8.35%

COc1ccc(C2N(c3ccccc3)OC(=O)N2c2ccccc2)cc1 (stereo unspecified)
inactive: [1] 43.8% | [2] 7.2% | [3] 16.1% | [4] 9.1% | [5] 14.4% | [6] 20.8%

CCCCCCC(CC)C(N)=O (stereo unspecified)
inactive: [1] 9.1% | [2] 7.8% | [3] -4.1% | [4] -7.8% | [5] -8.15% | [6] -7.6%

COc1cccc(/C=C2\C(=O)N(C(=O)Cc3ccccc3)N=C2C)c1
inactive: [1] 4.3% | [2] -30.2% | [3] -34.8% | [4] -0.45% | [5] -14.8% | [6] -24.1%

CCCCC(CC)COC(=O)C(C)CCC (stereo unspecified)
inactive: [1] 4.65% | [2] -1.1% | [3] -2.4% | [4] -27.7% | [5] 17.9% | [6] 5%

c1ccc(-c2cnn3c(-c4ccccc4)cnnc23)cc1
inactive: [1] -1.65% | [2] -8.1% | [3] -2.55% | [4] 2.8% | [5] 2.8% | [6] 4.65%

S=C(NCc1cccnc1)Nc1ccc(Cl)c(Cl)c1
inactive: [1] 26.8% | [2] 13.3% | [3] 27.9% | [4] 5.85% | [5] 27.6% | [6] 13.7%

ClC1(Cl)C2CCOC21n1cnc2ccccc21 (stereo unspecified)
inactive: [1] 11.8% | [2] -5.1% | [3] -8.3% | [4] 4.95% | [5] 8.25% | [6] -11.2%

O=c1oc2ccccc2cc1CCBr
inactive: [1] 16.4% | [2] 11.4% | [3] -6.1% | [4] -3.3% | [5] -9.2% | [6] -8.05%

O=C1OC(c2cccc(Cl)c2)=N/C1=C\c1cc(Br)ccc1O
inactive: [1] 20.6% | [2] 5.7% | [3] 27.8% | [4] 5.2% | [5] -0.4% | [6] 5.95%

C/C=C/Cc1ccc(O)cc1
inactive: [1] 4.9% | [2] -6% | [3] -1% | [4] -25.4% | [5] -1.4% | [6] -1.05%

Cc1ccc(C2=Nn3c(nc4sc(C)c(C)c4c3=O)SC2)cc1
inactive: [1] -27.9% | [2] -3.25% | [3] -23.1% | [4] 6.15% | [5] -22.1% | [6] -10.6%

O=c1c(SCc2ccc(Cl)cc2)c(SCc2ccc(Cl)cc2)cnn1-c1ccccc1
inactive: [1] -5.7% | [2] -17.2% | [3] 19.2% | [4] 6.65% | [5] -6.6% | [6] 13.1%

O=C(O)/C=C/C(=O)Nc1cccc2c1Cc1ccccc1-2
inactive: [1] -7.2% | [2] 9% | [3] 20.9% | [4] -29.5% | [5] -4.3% | [6] 19.9%

CN(C)CCOC(=S)S
inactive: [1] 1.85% | [2] -0.4% | [3] -9.3% | [4] 1.5% | [5] 10.3% | [6] -1%

Cc1ccc(S(=O)(=O)c2cc3ccccc3oc2=O)cc1
inactive: [1] -1.25% | [2] 1% | [3] -8.2% | [4] -40% | [5] -11.2% | [6] -9.65%

COc1ccc(/C(Br)=C2\OC(=O)c3ccccc32)cc1
inactive: [1] -7.95% | [2] -19.9% | [3] -13.4% | [4] -35.1% | [5] 18.4% | [6] -6.9%

Cc1[nH]n(C(=O)c2ccc(Cl)cc2)c(=O)c1/C=C1\C(O)=CC(=O)c2ccccc21
inactive: [1] 31.6% | [2] -6.85% | [3] 18.7% | [4] -19.6% | [5] 30.7% | [6] 16.9%

O=c1c2nn3c(=O)n(-c4ccccc4)c(=O)c3nn2c(=O)n1-c1ccccc1
inactive: [1] -33% | [2] -10.6% | [3] -14.8% | [4] -5.8% | [5] -24.7% | [6] -3.05%

O=NN(Cc1ccccc1)c1ccc(OCc2ccccc2)c(NC(=O)CCC2OCCO2)c1
inactive: [1] 6.95% | [2] 4.25% | [3] 30.4% | [4] 7.05% | [5] 39.9% | [6] 9.5%

NC(CSC(c1ccccc1)(c1ccccc1)c1ccc(C(=O)O)cc1)C(=O)O (stereo unspecified)
inactive: [1] 54.2% | [2] -4.1% | [3] 18.5% | [4] 15.5% | [5] 2.2% | [6] 9.85%

CCCC(=O)OCC1OC(n2ccc(N)nc2=O)C(OC(=O)CCC)C1OC(=O)CCC (stereo unspecified)
inactive: [1] 18.6% | [2] -22.4% | [3] 36.3% | [4] 17.8% | [5] 10.6% | [6] 8.2%

Cc1cc2c(cc1C)C(=O)c1ccccc1C2=O
inactive: [1] -29.3% | [2] -36.1% | [3] -15.1% | [4] -6.7% | [5] -30.7% | [6] -21.8%

O=c1c2cccnc2cc(-c2ccccc2)n1CCO
inactive: [1] -27.5% | [2] -12.3% | [3] -16.2% | [4] 4.55% | [5] 3.3% | [6] -4.15%

O=C(ONC1CCC(CC2CCCCC2)CC1)c1ccccc1 (stereo unspecified)
active: [1] 98.5% | [2] 98.8% | [3] 99% | [4] 96.8% | [5] 98.2% | [6] 98.5%

CCN(CC)CCOC(=O)c1ccc(N=Nc2cc(C(=O)O)ccc2O)cc1
inactive: [1] 14.8% | [2] -6.3% | [3] 4.1% | [4] -6.55% | [5] -0.8% | [6] -12.5%

C=CCN(CC=C)CCNc1cc(C)nc(Nc2nc3ccc(Cl)cc3[nH]2)n1
active: [1] 90.6% | [3] 93.2% | [4] 82% | [6] 91.5%
inactive: [2] 50.4% | [5] 24.9%

CN1C(=O)C23CCCN2C(=O)C1(C)SC(=N)S3 (stereo unspecified)
inactive: [1] 2.35% | [2] 7.6% | [3] -2.55% | [4] -45.4% | [5] 2% | [6] 4.95%

CCc1nnnn1-c1ccc(Br)cc1
inactive: [1] 8.8% | [2] 38.5% | [3] 13.7% | [4] 9.8% | [5] 40.2% | [6] 18.5%

CCOc1ccc(/C=C/c2ccc(OCC)cc2)cc1
inactive: [1] -4.65% | [2] -16.4% | [3] -8.9% | [4] -1.5% | [5] 8.55% | [6] -24.3%

CN(C)CCCC[N+](C)(C)Cc1ccc(C[N+](C)(C)CCCC[N+](C)(C)Cc2ccc(CCl)cc2)cc1
inactive: [1] -9.7% | [2] -15% | [3] -7.2% | [4] -0.95% | [5] -1.9% | [6] -3.55%
